# Assay results taken from PubChem BioAssay AID540254 (Southern Research Specialized Biocontainment Screening …, 2011).
# Out of some 1,800 compounds screened, fewer than 10 were called active. No rule for the calls is given here. Not all results are given here. Results with a measured potency or affinity are listed apart.
# Assay: antiviral activity against H1N1 influenza, dose response, cell-based, strain KY180 (AID 540254)
# Conditions: H1N1 KY180 influenza antiviral cell-based screen; series mostly up to 40 µM
row,SMILES,outcome
1,COCc1cc(=O)[nH]c(Nc2nc3ccc(C)cc3o2)n1,inactive
2,O=C(CCCN1C(=O)c2ccccc2C1=O)Nc1sc2c(c1C(=O)NCc1ccco1)CCC2,inactive
3,Cc1ccc(-c2nc3ncccn3c2Nc2ccc3c(c2)OCO3)o1,inactive
4,O=[N+]([O-])c1cc(/C=N/N/C(=N/c2ccccn2)c2ccccn2)ccc1O,inactive
5,O=[N+]([O-])c1cc2no[n+]([O-])c2cc1N1CCCCC1,inactive
6,CCOc1ccc(C(=O)N/N=C/c2cccc3cccnc23)cc1,inactive
7,Cc1nc2ccc(S(=O)(=O)Nc3cccc(-c4nc5cccnc5s4)c3C)cc2s1,inactive
8,COc1cc(C2CC(=O)Oc3c(C(CCN4CCCC(C)C4)c4ccc(N(C)C)cc4)c(OC)cc(OC)c32)cc(OC)c1OC (stereo not drawn),inactive
9,CCOc1cc2c(cc1OCC)-n1cccc1C(c1ccc(C(C)C)cc1)NC2 (stereo not drawn),inactive
10,CSc1cccc(NC(=S)N(CCN(C)C)C(C)c2ccccn2)c1 (stereo not drawn),inactive
11,Cc1ccccc1NC(=S)N(CCN(C)C)C(C)c1ccccn1 (stereo not drawn),inactive
12,O=C(Cn1cc(SCc2ccc(Cl)cc2)c2ccccc21)N1CCOCC1,inactive
13,O=C1C(NS(=O)(=O)c2ccc(Br)cc2)=C(N2CCCCC2)C(=O)c2ccccc21,inactive
14,CCN(CC)C(=O)CCc1nc2sc3c(c2c(=O)[nH]1)CCCC3,inactive
15,O=C(CN1CCN(Cc2cccc(Cl)c2)C1=O)NCc1ccccn1,inactive
16,Cc1ccc(Cl)c(NC(=O)COC(=O)CNS(=O)(=O)/C=C/c2ccccc2)c1Cl,inactive
17,CC(C)C(=O)N(c1ccc2oc(=O)sc2c1)S(=O)(=O)c1ccccc1,inactive
18,CC(=NNC(=S)N1CCC1)c1ccccn1,inactive
19,COc1ccccc1C(CCNCc1ccc(N(C)C)cc1)c1ccc(OC(C)C)cc1 (stereo not drawn),inactive
20,CSC1=NC(C)(C)CC2(C)Nc3ccccc3N12 (stereo not drawn),inactive
21,Cc1cccn2cc(CCNS(=O)(=O)c3ccc4c(c3)OCCO4)nc12,inactive
22,Cc1cc(C(=O)N/N=C/c2cc([N+](=O)[O-])ccc2O)c2ccccc2n1,inactive
23,CC(C)(C)c1nnc(N/N=C/c2cc(Br)ccc2O)n(N)c1=O,inactive
